# Laboratory results taken from PubChem BioAssay.
# Where “and” joins values, the source holds several entries; their conditions need not be identical. Equal values may be shown once. Records with an inconclusive call do not appear. Some structures have more than one record in an assay (separate samples or runs), and their calls can disagree. Calls of active or inactive are those of the source.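 How the source made its calls, unless noted: active means compounds whose cell count with miR-34 switched on is under 0.7 times the count with it off; inactive means the rest.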
# Columns and labels:
# [1] = liver-stage malaria parasite growth inhibition, primary screen, cell-based, HepG2, luciferase luminescence, HepG2 viability (AID 624349; in the data active means parasite load remaining mostly below about 12%, no sharp cut-off; inactive means mostly above about 10%;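 further: 100% = mean of DMSO negative control wells on the same plate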); settings: P. berghei liver stage in HepG2, luciferase luminescence, concentration not given here; parasite load remaining: stronger effect = lower value; viability: measured here: HepG2 viability without parasites
# [2] = stimulators of nuclear beta-catenin in C2C12, primary screen, imaging, WNT3A-conditioned medium, mouse C2C12, NPC library (AID 1117326; in the data active means nuclear beta-catenin stimulation mostly above about 4.2%, no sharp cut-off; inactive means mostly below about 10%; further: reference of the scale not given here); settings: stronger effect = higher value
# [3] = stimulators of insulin release from INS-1E, primary screen, cell-based, 5 mM glucose, NPC library (AID 1117329;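 active means compound raises insulin release from rat beta cells at 5 mM glucose, no numeric limit stated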; further: reference of the scale not given here); settings: rat INS-1E insulin secretion, at 10 µM, stronger effect = higher value
# [4] = growth inhibition of GSK3B-pretreated HCT116 cells – cell-based, CellTiter-Glo, 0.2 to 20 µM (AID 1117336;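 active means compounds lowering colon cancer cell viability after pretreatment blocking the GSK3B kinase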); settings: HCT116 viability after GSK3B inhibitor, at 20 µM, stronger effect = higher value
# [5] = inhibition of endothelial tube formation, primary screen, imaging, VEGF stimulated, CD31 staining, tube area, NPC library (AID 1117340;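 active means compound that reduces growth-factor-driven endothelial tube area in a mixed cell culture, no cutoff stated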); settings: VEGF-stimulated ADSC/ECFC co-culture, at 10 µM, stronger effect = higher value
# [6] = glucagon-like peptide 1 release enhancers, primary assay, NCI-H716 cell line, NPC library (AID 1117341;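 active means compound raises GLP1 secretion from the human gut endocrine cells, with no numeric limit stated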; further: reference of the scale not given here); settings: NCI-H716 cells, at 10 µM, stronger effect = higher value
# [7] = HCT116 colon cancer cell growth inhibition, primary screen, CellTiter-Glo luminescence, NPC library (AID 1117342;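 active means compounds that lower survival of HCT116 colon cancer cells in the luminescence readout, no numeric limit stated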); settings: at 20 µM (top of the series)
# [8] = CellTiter-Glo luminescent readout of SW480 viability loss, NPC library primary (AID 1117343;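 active means compounds that lower viability of the colon cancer cells in the luminescence readout, with no numeric limit stated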); settings: CellTiter-Glo luminescence; at 20 µM (top of the series) unless noted
# [9] = decreased DLD-1 cellular survival, CellTiter-Glo luminescent readout, NPC compound collection, primary HTS (AID 1117346;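 active means compounds that lower survival of DLD-1 colon cancer cells in the luminescence readout, no cutoff given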); settings: DLD-1 viability, CellTiter-Glo luminescence; at 20 µM (top of the series)
# [10] = test system: Aerobactin synthetase IucA (Klebsiella pneumoniae); test: IucA aerobactin synthetase inhibitors, biochemical, Tocris library, absorbance (AID 1345561; call rule not given here;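 further: 100% = enzyme without compound and 0% = no enzyme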); settings: purified IucA enzyme assay, absorbance (OD) read-out; stronger effect = lower value;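 tested at 8 µM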
# [11] = sensitizers of A549 cells to miR-34 induction, primary screen, imaging, A549 dox-inducible miR-34, nuclei and caspase counts (AID 1347080); settings: A549 miR-34 inducible, Hoechst nuclei count, 48 h
# [12] = survival rescue of mitochondrial mutant cells in low glucose, primary screen, MELAS cybrids, Rieske KO mouse fibroblasts, CellTiter-Glo (AID 1508586;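 active means mean z-score across replicates of 1.96 or higher in either the MELAS or the Rieske mutant cell line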;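 further: z relative to plate mean and SD of compound and empty wells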)
# [13] = viability rescue of complex I mutant cybrids, primary screen, cell-based, galactose medium, ATP luminescence (AID 1645843;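 active means z-score of at least 1.8 in each of two replicates, scored against plate mean and spread of sample wells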;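 further: positive z means more ATP and so rescue of galactose-driven cybrid death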); settings: complex I mutant cybrid cells, 72 h, stronger effect = higher value
# [14] = biological target: NAD(+) hydrolase SARM1 (Homo sapiens) (UniProt Q6SZW1); test: SARM1 TIR NADase inhibitors, cell lysate, NAD-Glo luminescence (AID 1508614;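 active means compound whose remaining NAD level is above about 45 nM, limit read from the data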); settings: SAM-TIR HEK293T lysate NADase, at 1 µM, stronger effect = higher value
# Chain of NAD(+) hydrolase SARM1 (Homo sapiens) (Q6SZW1 whole entry, looked up): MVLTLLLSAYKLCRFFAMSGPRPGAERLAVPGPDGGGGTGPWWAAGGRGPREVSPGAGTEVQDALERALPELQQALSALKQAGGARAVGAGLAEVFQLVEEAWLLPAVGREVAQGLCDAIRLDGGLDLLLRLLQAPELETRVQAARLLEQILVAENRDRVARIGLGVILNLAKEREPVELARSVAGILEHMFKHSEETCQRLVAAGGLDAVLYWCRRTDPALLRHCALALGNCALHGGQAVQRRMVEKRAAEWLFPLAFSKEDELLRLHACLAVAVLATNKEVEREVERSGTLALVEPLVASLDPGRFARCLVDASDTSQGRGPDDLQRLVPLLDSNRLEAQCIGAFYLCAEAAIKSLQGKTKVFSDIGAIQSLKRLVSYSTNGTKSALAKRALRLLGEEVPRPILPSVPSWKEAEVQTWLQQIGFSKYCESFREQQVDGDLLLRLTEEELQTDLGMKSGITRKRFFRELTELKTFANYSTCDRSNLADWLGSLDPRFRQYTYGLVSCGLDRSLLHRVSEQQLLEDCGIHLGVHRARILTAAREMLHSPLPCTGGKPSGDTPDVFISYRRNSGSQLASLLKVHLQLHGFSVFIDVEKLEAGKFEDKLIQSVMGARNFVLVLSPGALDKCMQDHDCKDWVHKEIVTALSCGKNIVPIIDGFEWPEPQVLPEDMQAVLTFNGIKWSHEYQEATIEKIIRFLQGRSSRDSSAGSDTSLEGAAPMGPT
# [15] = growth inhibition of DIPG glioma cells, dose response, cell-based, SU-DIPG-XIII, MIPE4.0, CellTiter-Glo, qHTS (AID 1347061; cut-off not given, nearly all actives have AC50 up to about 37 µM;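 further: cells exposed to compound for 48 hours before readout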); settings: SU-DIPG-XIII viability, CellTiter-Glo ATP luminescence
# [16] = SU-DIPG-VI glioma cell viability, MIPE4.0 library, CellTiter-Glo luminescence, qHTS (AID 1347066; cut-off not given, nearly all actives have AC50 up to about 30 µM;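 further: cells exposed to compound for 48 hours before readout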); settings: CellTiter-Glo ATP luminescence
# [17] = stronger effect = lower value, cell number ratio, induced over uninduced
# [18] = measured here: relative caspase fold change +Dox/-Dox
# [19] = measured here: total cells with miR-34 induction, stronger effect = lower value
# [20] = measured here: total cells without miR-34 induction
# [21] = MELAS cybrid survival, CellTiter-Glo 48 h, stronger effect = higher value
# [22] = Rieske KO mouse fibroblast survival, CellTiter-Glo 72 h
structure (smiles),measurement,setting,value
CCN1CCC[C@H]1CNC(=O)c1c(OC)ccc(Br)c1OC,parasite load remaining,[1],122% (inactive) and 75.7% (inactive)
same,viability,[1],119% and 100%
same,nuclear beta-catenin stimulation,[2]; at 10 µM,0.4% (inactive)
same,nuclear beta-catenin stimulation,"[2]; stimulation, at 2 µM",-0.6%
same,insulin secretion stimulation,[3],6.1% (inactive)
same,viability decrease,[4],-9.5% (inactive)
same,tube area decrease,[5],19.3% (active)
same,GLP1 secretion stimulation,[6],0.8% (inactive)
same,inhibition of viability,[7],6.8% (inactive)
same,viability decrease (inhibition),[8],-6.9% (inactive)
same,viability decrease (inhibition),[9],6.8% (inactive)
same,remaining activity,[10],89% (inactive)
same,fold change,[11]; [17],0.989 (inactive) and 0.971 (inactive) and 0.881 (inactive)
same,fold change,[11]; [18],0.662 and 1.03 and 1.37
same,cell count,[11]; [19],9050 and 9640 and 10200
same,cell count,[11]; [20],9150 and 9920 and 11500
same,z-score,[12]; [21],0.167 (inactive) and 0.0526 (inactive)
same,z-score,[12]; [22],-0.0474 and -0.355
same,z-score,[13],0.63 (inactive) and 0.485 (inactive)
Cc1ccc2c(c1)c1c3n2CCNC3CCC1 (stereo not given),parasite load remaining,[1],192% (inactive)
same,viability,[1],76.9%
same,nuclear beta-catenin stimulation,[2]; at 10 µM,3% (inactive)
same,nuclear beta-catenin stimulation,"[2]; stimulation, at 2 µM",2%
same,insulin secretion stimulation,[3],0.5% (inactive)
same,viability decrease,[4],-63.6% (inactive)
same,tube area decrease,[5],18.5% (inactive)
same,GLP1 secretion stimulation,[6],11.2% (inactive)
same,inhibition of viability,[7],44% (inactive)
same,viability decrease (inhibition),[8],73.4% (active)
same,viability decrease (inhibition),[9],29.4% (inactive)
same,remaining activity,[10],98.7% (inactive)
same,fold change,[11]; [17],0.931 (inactive) and 0.909 (inactive)
same,fold change,[11]; [18],0.816 and 0.659
same,cell count,[11]; [19],8540 and 8100
same,cell count,[11]; [20],9170 and 8920
same,z-score,[12]; [21],0.468 (inactive)
same,z-score,[12]; [22],-0.847
same,z-score,[13],-0.41 (inactive)
Cc1cc(C)c(/C=C2\C(=O)Nc3ccccc32)[nH]1,parasite load remaining,[1],27.2% (inactive)
same,viability,[1],69.7%
same,nuclear beta-catenin stimulation,[2]; at 10 µM,9.9% (inactive)
same,nuclear beta-catenin stimulation,"[2]; stimulation, at 2 µM",0.7%
same,insulin secretion stimulation,[3],-0.8% (inactive)
same,viability decrease,[4],20.1% (inactive)
same,tube area decrease,[5],99.7% (active)
same,GLP1 secretion stimulation,[6],12.8% (inactive)
same,inhibition of viability,[7],-18.7% (inactive)
same,viability decrease (inhibition),[8],48.7% (inactive)
same,viability decrease (inhibition),[9],37.2% (inactive)
same,remaining activity,[10],104% (inactive)
same,fold change,[11]; [17],1.05 (inactive) and 0.921 (inactive) and 0.87 (inactive)
same,fold change,[11]; [18],0.773 and 1.14 and 1.43
same,cell count,[11]; [19],4600 and 5070 and 6640
same,cell count,[11]; [20],4380 and 5510 and 7630
same,z-score,[13],0.06 (inactive) and 0.095 (inactive)
COCC(=O)O[C@]1(CCN(C)CCCc2nc3ccccc3[nH]2)CCc2cc(F)ccc2[C@@H]1C(C)C,nuclear beta-catenin stimulation,[2]; at 10 µM,14.4% (inactive)
same,nuclear beta-catenin stimulation,"[2]; stimulation, at 2 µM",-2.2%
same,insulin secretion stimulation,[3],3.5% (inactive)
same,viability decrease,[4],107% (active)
same,tube area decrease,[5],67.6% (active)
same,GLP1 secretion stimulation,[6],20.1% (active)
same,inhibition of viability,[7],110% (active)
same,viability decrease (inhibition),[8],130% (active)
same,viability decrease (inhibition),[9],101% (active)
same,remaining activity,[10],86.1% (inactive)
same,fold change,[11]; [17],0.582 (active) and 1.03 (inactive)
same,fold change,[11]; [18],0.681 and 1.08
same,cell count,[11]; [19],108 and 550
same,cell count,[11]; [20],186 and 534
same,z-score,[13],-1.29 (inactive) and -0.675 (inactive)
C[C@H]1O[C@H](O[C@H]2[C@H](O)[C@@H](O)[C@@H](O[C@H]3[C@H](O)[C@@H](O)[C@H](O)O[C@@H]3CO)O[C@@H]2CO)[C@H](O)[C@@H](O)[C@@H]1N[C@H]1C=C(CO)[C@@H](O)[C@H](O)[C@H]1O,nuclear beta-catenin stimulation,[2]; at 10 µM,-0.6% (inactive)
same,nuclear beta-catenin stimulation,"[2]; stimulation, at 2 µM",-1.1%
same,insulin secretion stimulation,[3],0.7% (inactive)
same,viability decrease,[4],-5.3% (inactive)
same,tube area decrease,[5],-8.2% (inactive)
same,GLP1 secretion stimulation,[6],-2.2% (inactive)
same,inhibition of viability,[7],18.9% (inactive)
same,viability decrease (inhibition),[8],-0.4% (inactive)
same,viability decrease (inhibition),[9],-0.5% (inactive)
same,remaining activity,[10],108% (inactive)
same,fold change,[11]; [17],0.838 (inactive)
same,fold change,[11]; [18],1.97
same,cell count,[11]; [19],7710
same,cell count,[11]; [20],9210
same,z-score,[12]; [21],-0.1 (inactive)
same,z-score,[12]; [22],-0.573
same,z-score,[13],0.18 (inactive)
CCOC(=O)c1cnc2c(cnn2CC)c1NN=C(C)C,parasite load remaining,[1],33.1% (inactive)
same,viability,[1],68.5%
same,nuclear beta-catenin stimulation,[2]; at 10 µM,-1.1% (inactive)
same,nuclear beta-catenin stimulation,"[2]; stimulation, at 2 µM",1.4%
same,insulin secretion stimulation,[3],5.8% (inactive)
same,viability decrease,[4],-110% (inactive)
same,tube area decrease,[5],-6% (inactive)
same,GLP1 secretion stimulation,[6],0.7% (inactive)
same,inhibition of viability,[7],29.6% (inactive)
same,viability decrease (inhibition),[8],21.1% (inactive)
same,viability decrease (inhibition),[9],27.5% (inactive)
same,remaining activity,[10],115% (inactive)
same,fold change,[11]; [17],1 (inactive) and 0.89 (inactive) and 0.857 (inactive)
same,fold change,[11]; [18],1.06 and 0.8 and 1.84
same,cell count,[11]; [19],7810 and 7710 and 8880
same,cell count,[11]; [20],7780 and 8670 and 10400
same,z-score,[12]; [21],1.91
same,z-score,[12]; [22],2.39
same,z-score,[13],1.13 (inactive) and 2.63 (active) and 1.51 (inactive)
CN=C(NC#N)Nc1ccc(C2=NNC(=O)CC2C)cc1 (stereo not given),parasite load remaining,[1],25% (inactive)
same,viability,[1],67%
same,nuclear beta-catenin stimulation,[2]; at 10 µM,-0.7% (inactive)
same,nuclear beta-catenin stimulation,"[2]; stimulation, at 2 µM",-0.1%
same,insulin secretion stimulation,[3],0.3% (inactive)
same,viability decrease,[4],-15.4% (inactive)
same,tube area decrease,[5],-8.1% (inactive)
same,GLP1 secretion stimulation,[6],-1.9% (inactive)
same,inhibition of viability,[7],-3.9% (inactive)
same,viability decrease (inhibition),[8],4.1% (inactive)
same,viability decrease (inhibition),[9],-10.5% (inactive)
same,remaining activity,[10],117% (inactive)
same,fold change,[11]; [17],0.976 (inactive) and 0.925 (inactive) and 0.857 (inactive)
same,fold change,[11]; [18],0.912 and 0.898 and 1.1
same,cell count,[11]; [19],6170 and 8930 and 9670
same,cell count,[11]; [20],6320 and 9660 and 11300
same,z-score,[12]; [21],0.199 (inactive)
same,z-score,[12]; [22],0.162
same,z-score,[13],0.095 (inactive) and 0.625 (inactive)
COc1ccc2c(c1OC)C(=O)O[C@@H]2[C@H]1c2c(cc3c(c2OC)OCO3)CCN1C,parasite load remaining,[1],89.7% (inactive) and 72.1% (inactive)
same,viability,[1],104% and 75.4%
same,nuclear beta-catenin stimulation,[2]; at 10 µM,3.5% (inactive)
same,nuclear beta-catenin stimulation,"[2]; stimulation, at 2 µM",0.1%
same,insulin secretion stimulation,[3],2% (inactive)
same,viability decrease,[4],55.6% (active)
same,tube area decrease,[5],4.1% (inactive)
same,GLP1 secretion stimulation,[6],-1.8% (inactive)
same,inhibition of viability,[7],46.2% (inactive)
same,viability decrease (inhibition),[8],90.4% (active)
same,viability decrease (inhibition),[9],2.7% (inactive)
same,remaining activity,[10],111% (inactive)
same,fold change,[11]; [17],0.961 (inactive) and 0.857 (inactive) and 1.04 (inactive)
same,fold change,[11]; [18],0.539 and 1.29 and 0.971
same,cell count,[11]; [19],6010 and 7290 and 6960
same,cell count,[11]; [20],6250 and 8520 and 6720
same,remaining NAD,[14],10 nM (inactive)
same,z-score,[13],0.555 (inactive) and 0.075 (inactive)
OC(CN1CCC(Cc2ccc(F)cc2)CC1)c1ccc(Cl)cc1 (stereo not given),nuclear beta-catenin stimulation,[2]; at 10 µM,2% (inactive)
same,nuclear beta-catenin stimulation,"[2]; stimulation, at 2 µM",2.8%
same,insulin secretion stimulation,[3],2.2% (inactive)
same,viability decrease,[4],78.9% (active)
same,tube area decrease,[5],-4.2% (inactive)
same,GLP1 secretion stimulation,[6],2.9% (inactive)
same,inhibition of viability,[7],78.6% (active)
same,viability decrease (inhibition),[8],67.1% (active)
same,viability decrease (inhibition),[9],75.2% (active)
same,remaining activity,[10],78.5% (inactive)
same,outcome,[15],inactive
same,outcome,[16],inactive
same,fold change,[11]; [17],1.15 (inactive) and 0.894 (inactive)
same,fold change,[11]; [18],0.858 and 1.23
same,cell count,[11]; [19],6880 and 8360
same,cell count,[11]; [20],6000 and 9350
same,z-score,[13],-0.6 (inactive) and 0.185 (inactive)
